# PubChem BioAssay
# For some of these results: Measured potencies and affinities stand elsewhere. Results filed as inconclusive are left out. The source made the active and inactive calls. Unless noted, no rule for the calls is given here.
# Experiments:
# [1] = tested on: XIP peptide (Xip251-270) binding; assay: XIP fragment 251-270 binding compounds – biochemical, small-molecule microarray, fluorescence 635/667 nm, 0.1 µg/mL protein, primary screen (AID 1182); conditions: fluorescent protein binding, 635 nm, higher = more signal, called active from +8 up or from −8 down
# XIP peptide (Xip251-270) = assay: compounds binding XIP fragment 251-270 – biochemical, small-molecule microarray, fluorescence 635/667 nm, 0.5 µg/mL protein, primary screen (AID 1183); conditions: fluorescence 635 nm, higher = more signal
# [2] = blood-stage malaria parasite viability loss – strain 3D7, DAPI fluorescence, 100 nL, primary screen (AID 1184);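 also: parasites grown inside human red blood cells in medium with human serum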; conditions: P. falciparum 3D7 growth, 3 d, higher = more signal
# [3] = target: Homeobox protein Hox-A13 (Mus musculus) (UniProt Q62424); assay: disruptors of Hoxa13 oligonucleotide interaction – biochemical, fluorescence polarization, labeled oligonucleotide, primary screen (AID 1185); conditions: Hoxa13:DNA binding, 15 min, higher = more signal, called active from +8 up or from −8 down
# [4] = blockers of DNA damage checkpoint Chk1 activation – imaging, HeLa, hydroxyurea, phospho-Chk1 antibody, percent positive cells, primary screen (AID 1186); conditions: hydroxyurea-induced phospho-Chk1 immunofluorescence imaging, higher = more signal
# [5] = blockers of DNA damage checkpoint Chk1 activation – imaging, HeLa, hydroxyurea, phospho-Chk1 nuclear intensity, primary screen (AID 1187); conditions: hydroxyurea-induced phospho-Chk1 immunofluorescence imaging, higher = more signal
# [6] = C. neoformans lysis by adenylate kinase leakage – AK release luminescence, cherry-picks, dose response (AID 687000;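 active = fitted dose curve reaches 40% lysis signal rise at or below the highest valid concentration tested for that sample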;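 also: luminescent detection of adenylate kinase leaking from lysed yeast; 0% = median neutral control signal and 100% = double that signal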); conditions: 4 h, 100% = twice the neutral-control signal; series mostly up to 15 µM
# [7] = viability loss in HepG2 hepatoma cells – cell-based, cherry-picks, set 2, cytotoxicity control, dose response (AID 687002;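 active = a dose-response fit showing signal loss, with half-maximal concentration no higher than twice the top tested dose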); conditions: ATP luminescence (CellTiter-Glo), 48 h; series mostly up to 26 µM
# [8] = viability loss in HeLa cells – cell-based, ATP luminescence, cherry-pick samples, cytotoxicity control, dose response (AID 687004;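 active = a fitted half-maximal concentration no higher than twice the top valid tested dose, with signal falling as cells die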;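 also: 0% = neutral control median and -100% = staurosporine 10 µM control median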); conditions: ATP luminescence (CellTiter-Glo), 48 h; series mostly up to 26 µM
# [9] = fungal growth arrest, C. neoformans – Alamar Blue, cherry-picks, dose response (AID 686998;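 active = falling signal with fitted half-maximal potency no higher than twice the top valid tested dose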); conditions: Cryptococcus neoformans growth, 24 h; series mostly up to 35 µM
# Sequence of Homeobox protein Hox-A13 (Mus musculus) (Q62424 whole entry, looked up): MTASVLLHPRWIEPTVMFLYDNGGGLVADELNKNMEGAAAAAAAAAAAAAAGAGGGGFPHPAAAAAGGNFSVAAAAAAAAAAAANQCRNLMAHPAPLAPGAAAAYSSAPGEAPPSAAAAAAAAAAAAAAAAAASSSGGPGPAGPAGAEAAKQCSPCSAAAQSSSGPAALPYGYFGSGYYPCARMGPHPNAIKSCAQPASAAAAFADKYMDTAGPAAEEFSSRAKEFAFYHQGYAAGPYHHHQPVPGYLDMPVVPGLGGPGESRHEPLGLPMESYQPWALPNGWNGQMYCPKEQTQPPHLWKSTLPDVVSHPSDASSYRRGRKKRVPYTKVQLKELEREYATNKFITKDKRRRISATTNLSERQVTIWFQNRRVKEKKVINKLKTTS
SMILES,composite z-score [1],composite z-score (XIP peptide (Xip251-270)),z-score [2],z-score [3],z-score [4],z-score [5],outcome [6],outcome [7],outcome [8],outcome [9]
CCCCO[C@H]1C[C@H]2C(Br)=C[C@@]1(CO)C(=O)[C@]21CO1,-0.631 (inactive),-0.329,0.0951,-0.0157 (inactive),-0.407 (inactive),-0.291 (inactive),,,,
CC/C=C/C(=O)N(C[C@@H]1CCCO1)[C@@H]1CC(C(=O)NCCO)=C[C@H](Oc2c(I)cc(CO)cc2OC)[C@H]1O,0.969 (inactive),-0.769,-1.03,-5.37 (inactive),1 (inactive),1.11 (inactive),,,,
CC1=C([C@H](O)CCc2ccccc2)[C@H](CO)[C@@H]2C(=O)N(Cc3ccccc3)C(=O)[C@@H]2C1,-0.241 (inactive),-0.0644,-0.793,-4.92 (inactive),-0.698 (inactive),-0.835 (inactive),,,,
CC(C)CN1C(=O)[C@@]2(Cc3ccccc31)c1ccccc1C(=O)N(C1CCCCC1)[C@H]2c1ccc(CO)cc1,1.15 (inactive),-0.906,-1.38,-0.429 (inactive),-0.81 (inactive),-1.17 (inactive),,,,
COc1ccc([C@H]2C[C@H]3C(Br)=C[C@]2(OC)C(=O)[C@]32CO2)cc1,0.288 (inactive),0.261,0.755,-1.48 (inactive),-0.445 (inactive),-0.0049 (inactive),,,,
COc1cc(CO)cc(I)c1O[C@H]1C=C(C(=O)NCCO)C[C@@H](NCCc2c[nH]c3ccccc23)[C@@H]1O,-0.26 (inactive),0.0826,-3,-7.08 (inactive),-0.925 (inactive),-0.879 (inactive),,,,
CCCN1C(=O)[C@@]2(CCS(=O)(=O)c3ccccc3)N=C(c3ccc(OCCCO)cc3)O[C@H]2c2ccccc21,0.261 (inactive),0.678,-2.56,-3.2 (inactive),0.128 (inactive),0.371 (inactive),,,,
COc1ccc([Si](C)(C)[C@@H]2[C@@H](CCO)O[C@]3(C(=O)N(Cc4ccccc4)c4ccccc43)[C@H]2C)cc1,0.151 (inactive),0.283,-1.96,0.563 (inactive),-0.0106 (inactive),0.402 (inactive),,,,
COc1cc(CO)cc(I)c1O[C@H]1C=C(C(=O)NCCO)C[C@@H](N(CC2CCCCC2)C(=O)c2cc3ccccc3oc2=O)[C@@H]1O,0.193 (inactive),0.24,1.04,-6.1 (inactive),0.113 (inactive),0.194 (inactive),inactive,inactive,inactive,
CC(C)(C)OC(=O)CC[C@@]1(C(=O)NCc2ccccc2)N=C(c2ccc(OCCCO)cc2)O[C@@H]1c1ccccc1,1.59 (inactive),0.93,-2.25,-5.51 (inactive),-1.17 (inactive),-1.29 (inactive),,,,
C=CCOC(=O)[C@@H]1[C@H]2C(=O)O[C@H](c3ccccc3)[C@H](c3ccccc3)N2[C@H](c2ccc(OCCOC(=O)[C@H]3C[C@H]4C(=O)N[C@@H](CCCCNC(C)=O)C(=O)N4[C@H]3c3ccc(O)cc3)cc2)[C@@]12C(=O)Nc1ccc(I)cc12,0.393 (inactive),0.566,-1.78,0.32 (inactive),0.293 (inactive),-0.568 (inactive),,,,
Cc1ccc(S[C@]2(C(=O)NC(C)C)CC(=O)N(C3Cc4ccccc4C3)[C@@H]2c2ccc(CO)cc2)cc1,0.137 (inactive),0.882,-1.29,-3.21 (inactive),0.0695 (inactive),0.0887 (inactive),,,,
O=C1C2C=CC(C(O)Cc3ccccc3)N(Nc3ccc([N+](=O)[O-])cc3)C2C(=O)N1c1ccccc1 (stereo unspecified),2.76 (inactive),-0.224,-0.463,-5.69 (inactive),0.433 (inactive),-0.541 (inactive),,,,
C[C@]1(C(=O)NCCN2CCOCC2)c2ccccc2C(=O)N(Cc2ccccc2)[C@H]1c1ccc(CO)cc1,0.946 (inactive),0.78,-1.22,-3.99 (inactive),0.0553 (inactive),0.0648 (inactive),,,,
Cc1cc(C)c(C(O)C2C=CC3C(=O)N(C)C(=O)C3N2N2CCCCC2)c(C)c1 (stereo unspecified),0.0255 (inactive),0.849,1.09,-3.3 (inactive),-0.514 (inactive),-0.224 (inactive),,,,
CCC#CCN(Cc1ccccc1Br)[C@H](/C=C/c1ccccc1)[C@@H](O)Cc1ccccc1,-0.276 (inactive),-0.613,-0.609,0.462 (inactive),-0.415 (inactive),-0.241 (inactive),,,,
C[C@@H]1NC(=O)[C@H](Cc2ccccc2)NC(=O)[C@@]23C(=O)N[C@@H](Cc4ccccc4)C2[C@H](C)[C@@]2(C)O[C@H]2C3/C=C/C/C=C\CNC1=O (stereo partly specified),-0.138 (inactive),0,-0.5,-6.67 (inactive),0.4 (inactive),0.374 (inactive),,,,
O=[N+]([O-])c1ccc(C[n+]2ccc3ccc(O)cc3c2)o1,1.14 (inactive),0.676,0.87,-5.47 (inactive),-0.0465 (inactive),-0.0404 (inactive),,,,
NC(=O)NCC#Cc1ccc2c(c1)[C@]1(C(=O)N2)[C@H](C(N)=O)[C@H]2C(=O)O[C@H](c3ccccc3)[C@H](c3ccccc3)N2[C@@H]1c1ccccc1OCCO,0.212 (inactive),0.473,0.257,-4.44 (inactive),0.113 (inactive),0.158 (inactive),inactive,inactive,inactive,inactive
COCCCNC(=O)[C@@]1(c2ccc([N+](=O)[O-])cc2)CC(=O)N(C2CCCCC2)[C@@H]1c1ccc(CO)cc1,0.516 (inactive),-0.0219,-0.214,-2.99 (inactive),0.029 (inactive),-0.269 (inactive),,,,
CC(C)(C)OC(=O)CC[C@]1(C(=O)N2CCCCC2)N=C(c2ccc(OCCCO)cc2)O[C@H]1c1ccccc1,1.24 (inactive),0.814,-2.31,-4.83 (inactive),-0.478 (inactive),-0.787 (inactive),,,,
O=C1O[C@H](c2ccccc2)[C@H](c2ccccc2)N2[C@H]1[C@@H](C(=O)NC[C@H](O)c1ccccc1)[C@]1(C(=O)Nc3ccc(C#CC4=CCCCC4)cc31)[C@H]2c1ccc(OCCO)cc1,1.21 (inactive),0.658,-0.435,3.43 (inactive),-0.22 (inactive),-0.301 (inactive),,,,
C#C[C@H](O[Si](C#Cc1ccccc1)(C(C)C)C(C)C)c1ccccc1,0.114 (inactive),0.311,-1.16,-1.52 (inactive),0.116 (inactive),0.201 (inactive),,,,
COCCOC(=O)N1C(=O)[C@@]2(c3cc(C#CCNC(N)=O)ccc31)[C@H](C(=O)N1CCCCCCC1)[C@H]1C(=O)O[C@H](c3ccccc3)[C@H](c3ccccc3)N1[C@@H]2c1ccccc1OCCO,0.252 (inactive),0.276,-1.87,3.73 (inactive),-0.0292 (inactive),-0.349 (inactive),,,,
C=C(COC)/C(=C/C[C@@H](OC(=O)c1ccncc1)c1ccc(OCCO)cc1)c1cc(C(=O)OC)ccc1OC,1.08 (inactive),0.749,-2.98,-4.62 (inactive),-0.252 (inactive),0.535 (inactive),,,,
CN(C)C(=O)[C@@]1(Cc2ccccc2N=[N+]=[N-])N=C(c2ccc(OCCCO)cc2)O[C@H]1c1ccccc1CN=[N+]=[N-],0.0857 (inactive),0.896,-2.25,-1.82 (inactive),-0.554 (inactive),-0.339 (inactive),,,,
C=C(CCCC)C(=O)CC[C@@H](OC(=O)c1cccnc1)c1cccc(OCCO)c1,1.48 (inactive),0.702,-2.81,-3.79 (inactive),-0.279 (inactive),-0.326 (inactive),,,,
Cc1ccc(S[C@]2(C(=O)NCCCN(C)C)CC(=O)N(C3CCCCC3)[C@@H]2c2ccc(CO)cc2I)cc1,-0.605 (inactive),-0.697,-1.65,0.756 (inactive),-0.212 (inactive),-0.074 (inactive),,,,
C[N+](C)(C)CCCCNC(=O)[C@@H]1C[C@@H]2C(=O)N3CCC[C@H]3C(=O)N2[C@@H]1c1cccc(OCCO)c1,3.4 (inactive),0.839,-0.294,-1.2 (inactive),-0.162 (inactive),0.319 (inactive),,,,
